In PubChem BioAssay (NCATS):
Inconclusive results are not listed. A number with no mark means an inactive call. Active and inactive are the calls of the source. Calls follow the shape of the dose curve; as a rule, active = well fitted curve in the direction sought with a large enough effect; inconclusive = small, poorly fitted or top-dose-only effect, or another doubt; inactive = no such curve, though single readings can be large; an effect the other way counts as inactive or inconclusive.
Potency is read from the fitted curve at half-maximal effect.

System: not listed separately
Test: Cytometry Cell-Based qHTS for Inhibitors of the mTORC1 Signaling Pathway in MEF cells (AID 2668);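 as to activity change, negative = inhibition: Tsc2-/- p53-/- mouse embryonic fibroblasts stably re-expressing wild-type Tsc2; percent cells positive for phospho-rpS6 Ser235/236 relative to propidium iodide stain; plate controls were DMSO wells for no effect and 7.5 nM rapamycin control wells for full effect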
Conditions: mTORC1 pathway readout; series mostly up to 38.3 µM; activity change, negative = inhibition: at the top concentration
Method in brief: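 Phospho-rpS6 (Ser235/236) immunofluorescence over PI signal, scored as % positive cells using thresholds from 7.5 nM rapamycin and DMSO wells, after 24 h compound exposure of WT-Tsc2-rescued Tsc2-/-, p53-/- MEFs. PI cell count recorded for viability.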
For `CC(C)(C=O)Cc1cc(C(C)(C)C)c(O)c(C(C)(C)C)c1`, the “activity change, negative = inhibition” value was 13.7%.
In the case of `CCCCCCCCCCCCCCCCCC(=O)OC(CC(=O)O)C[N+](C)(C)C` (stereo unspecified), the “activity change, negative = inhibition” value is reported as -17.4%.
For `O=C(Nc1cccc(C(=O)Nc2ccc(S(=O)(=O)O)c3cc(S(=O)(=O)O)cc(S(=O)(=O)O)c23)c1)Nc1cccc(C(=O)Nc2ccc(S(=O)(=O)O)c3cc(S(=O)(=O)O)cc(S(=O)(=O)O)c23)c1`, the “activity change, negative = inhibition” value was 0.19%.
For `Cc1ccccc1CNc1ncnc2c1ncn2C1OC(CO)C(O)C1O` (stereo unspecified), the “activity change, negative = inhibition” value was 11.1%.
For `Cc1cc(NC(=O)Nc2ccc3c(ccn3C)c2)sn1`, the “activity change, negative = inhibition” value was 5.64%.
For `O=C(O)[C@@H]1C[C@H](C(=O)O)N1`, the “activity change, negative = inhibition” value was 2.94%.
For `CCCCCC(O)c1cccc(OCc2ccc3ccccc3n2)c1` (stereo unspecified), the “activity change, negative = inhibition” value was -21%.
For `Oc1ccc(C2CNCc3sccc32)cc1O` (stereo unspecified), the “activity change, negative = inhibition” value was -27.1%.
In the case of `COc1ccccc1N1CCN(CCCCNS(=O)(=O)c2cccc3c(N(C)C)cccc23)CC1`, the Potency is reported as 16.5 µM (active).
With `O=c1[nH]c2cc(C(F)(F)F)ccc2n1-c1cc(C(F)(F)F)ccc1O` the “activity change, negative = inhibition” value was 8.22%.
For `CCCN(CC1CC1)c1nc(C)nc(Nc2c(Cl)cc(Cl)cc2Cl)c1Cl`, the “activity change, negative = inhibition” value was -3.06%.
In the case of `CCCCCCCC/C=C\CCCCCCCC(=O)NCCO`, the “activity change, negative = inhibition” value is reported as 5.2%.
For `Ic1ccc(N2CCN(Cc3c[nH]c4ncccc34)CC2)cc1`, the “activity change, negative = inhibition” value was -0.333%.
In the case of `C#CCN1C(C)=C(C(=O)OC)C(c2cccc([N+](=O)[O-])c2)C(C(=O)OCC)=C1C` (stereo unspecified), the “activity change, negative = inhibition” value is reported as 1.17%.
For `Fc1ccc(C(OCCCc2cnc[nH]2)c2ccc(F)cc2)cc1`, the “activity change, negative = inhibition” value was -12.9%.
In the case of `N[C@@H](CC(=O)O)C(=O)O`, the “activity change, negative = inhibition” value is reported as -1.2%.
In the case of `CC(C)Cc1ccc([C@H](C)C(=O)O)cc1`, the “activity change, negative = inhibition” value is reported as -2.53%.
In the case of `CN=c1nc(-c2ccccc2)n(-c2ccccc2)s1`, the “activity change, negative = inhibition” value is reported as -14.3%.
In the case of `CN(C)C(N)=NCCC[C@H](N)C(=O)O`, the “activity change, negative = inhibition” value is reported as -4.59%.
In the case of `O=c1[nH]c2cc(Cl)c(Cl)cc2[nH]c1=O`, the “activity change, negative = inhibition” value is reported as 8.94%.
With `CCN1/C(=C/C(C)=O)Sc2ccc(OC)cc21` the “activity change, negative = inhibition” value was -4.21%.
With `O=C1NC(O)=NC1(c1ccccc1)c1ccccc1` the “activity change, negative = inhibition” value was 4.73%.
With `O=C(O)CCCC[C@@H]1CCSS1` the “activity change, negative = inhibition” value was 2.14%.
In the case of `COc1ccccc1CNCCCCCCNCCCCCCCCNCCCCCCNCc1ccccc1OC`, the “activity change, negative = inhibition” value is reported as 2.01%.
For `NCCCCCCCCCCN`, the “activity change, negative = inhibition” value was -2.98%.

System: not listed separately
Test: Validation screen for small molecules that induce DNA re-replication in MCF 10A normal breast cells (AID 463097); also: nearly all actives have a fitted effect of over 60% in size; as to re-replication induction: 0% is about no effect
Conditions: MCF 10A cells, DNA re-replication phenotype imaging; series mostly up to 46.1 µM; re-replication induction: at the top concentration
Method in brief: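 Read-out is Hoechst total nuclear intensity by fluorescence scanning imager, flagging increased high-DNA-content nuclei. Compounds were incubated with MCF 10A cells for 48 hr (37 C, 5% CO2) before 40 min staining.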
For `O=C(Nc1ccccc1)c1cc([N+](=O)[O-])ccc1Cl`, the “re-replication induction” value was 17.1%.
For `CC(C)(C=O)Cc1cc(C(C)(C)C)c(O)c(C(C)(C)C)c1`, the “re-replication induction” value was 21.5%.
With `O=C(Nc1cccc(C(=O)Nc2ccc(S(=O)(=O)O)c3cc(S(=O)(=O)O)cc(S(=O)(=O)O)c23)c1)Nc1cccc(C(=O)Nc2ccc(S(=O)(=O)O)c3cc(S(=O)(=O)O)cc(S(=O)(=O)O)c23)c1` the “re-replication induction” value was -0.115%.
For `Cc1cc(NC(=O)Nc2ccc3c(ccn3C)c2)sn1`, the “re-replication induction” value was 0.295%.
For `O=C(O)[C@@H]1C[C@H](C(=O)O)N1`, the “re-replication induction” value was -1.88%.
In the case of `O=C1C(SCCO)=C(SCCO)C(=O)c2ccccc21`, the Potency is reported as 3.98 µM (active).
In the case of `Oc1ccc(C2CNCc3sccc32)cc1O` (stereo unspecified), the “re-replication induction” value is reported as 21.9%.
For `N.N.O=C(O)C1(C(=O)O)CCC1.[Pt]`, the “re-replication induction” value was -4.71%.
For `O=c1[nH]c2cc(C(F)(F)F)ccc2n1-c1cc(C(F)(F)F)ccc1O`, the “re-replication induction” value was -5.54%.
With `CO/N=C(\C(=O)N[C@@H]1C(=O)N2C(C(=O)O)=C(COC(C)=O)CS[C@H]12)c1csc(N)n1` (stereo in doubt) the “re-replication induction” value was -0.979%.
For `Fc1ccc(C(OCCCc2cnc[nH]2)c2ccc(F)cc2)cc1`, the “re-replication induction” value was 18.7%.
With `N[C@@H](CC(=O)O)C(=O)O` the “re-replication induction” value was 1.43%.
With `CC(C)Cc1ccc([C@H](C)C(=O)O)cc1` the “re-replication induction” value was -6.49%.
With `CN=c1nc(-c2ccccc2)n(-c2ccccc2)s1` the Potency was 11.2 µM (active).
In the case of `CN(C)C(N)=NCCC[C@H](N)C(=O)O`, the “re-replication induction” value is reported as -0.646%.
With `O=c1[nH]c2cc(Cl)c(Cl)cc2[nH]c1=O` the “re-replication induction” value was -1.28%.
In the case of `CCN1/C(=C/C(C)=O)Sc2ccc(OC)cc21`, the “re-replication induction” value is reported as 12.8%.
In the case of `O=C1NC(O)=NC1(c1ccccc1)c1ccccc1`, the “re-replication induction” value is reported as 0.83%.
In the case of `O=C(O)CCCC[C@@H]1CCSS1`, the “re-replication induction” value is reported as 0.847%.
For `COc1ccccc1CNCCCCCCNCCCCCCCCNCCCCCCNCc1ccccc1OC`, the “re-replication induction” value was 1.3%.
In the case of `NCCCCCCCCCCN`, the “re-replication induction” value is reported as -2.62%.

Biological target: Ubiquitin carboxyl-terminal hydrolase 2 (Homo sapiens) (UniProt O75604)
Sequence (O75604 whole entry, looked up): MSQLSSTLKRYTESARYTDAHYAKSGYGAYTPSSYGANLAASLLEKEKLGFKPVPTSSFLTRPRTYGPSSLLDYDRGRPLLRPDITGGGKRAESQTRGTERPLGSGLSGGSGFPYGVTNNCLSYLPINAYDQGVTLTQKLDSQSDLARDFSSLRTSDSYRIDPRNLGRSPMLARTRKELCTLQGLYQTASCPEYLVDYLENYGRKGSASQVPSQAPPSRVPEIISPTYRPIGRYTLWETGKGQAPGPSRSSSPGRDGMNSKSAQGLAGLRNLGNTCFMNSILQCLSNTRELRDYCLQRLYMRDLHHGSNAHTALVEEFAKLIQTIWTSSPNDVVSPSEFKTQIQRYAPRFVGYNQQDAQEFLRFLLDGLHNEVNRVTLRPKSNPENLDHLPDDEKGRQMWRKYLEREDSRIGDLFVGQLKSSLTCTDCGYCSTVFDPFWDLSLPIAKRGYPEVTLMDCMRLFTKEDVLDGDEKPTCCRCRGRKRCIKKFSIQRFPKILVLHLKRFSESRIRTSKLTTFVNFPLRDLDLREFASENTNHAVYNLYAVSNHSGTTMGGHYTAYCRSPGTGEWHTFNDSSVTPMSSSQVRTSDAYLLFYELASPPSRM
Test: qHTS Validation Assay for Inhibitors of Ubiquitin-specific Protease USP2a Using CHOP2 as the Reporter (AID 463106);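 as to activity, negative = inhibition: plate controls were DMSO for no effect and full inhibition by NEM for full effect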
Conditions: USP2a cleavage of CHOP2 reporter, enzymatic; series mostly up to 38.3 µM; activity, negative = inhibition: at the top concentration
Method in brief: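 Inhibition is expressed relative to NEM as the full-inhibition control, with concentration-response curves classed by fit quality, magnitude and activity. Enzyme (USP2 core, 10nM) meets 25nM Ub-CHOP2 after compound preincubation; readings are taken at 60min.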
With `O=C(Nc1ccccc1)c1cc([N+](=O)[O-])ccc1Cl` the “activity, negative = inhibition” value was 5.73%.
With `CC(C)(C=O)Cc1cc(C(C)(C)C)c(O)c(C(C)(C)C)c1` the “activity, negative = inhibition” value was 0.285%.
With `CCCCCCCCCCCCCCCCCC(=O)OC(CC(=O)O)C[N+](C)(C)C` (stereo unspecified) the “activity, negative = inhibition” value was 0.49%.
With `NC[C@@H]1O[C@H](C23CC4CC(CC(C4)C2)C3)Cc2c1ccc(O)c2O` the “activity, negative = inhibition” value was -0.37%.
With `O=C(Nc1cccc(C(=O)Nc2ccc(S(=O)(=O)O)c3cc(S(=O)(=O)O)cc(S(=O)(=O)O)c23)c1)Nc1cccc(C(=O)Nc2ccc(S(=O)(=O)O)c3cc(S(=O)(=O)O)cc(S(=O)(=O)O)c23)c1` the Potency was 8.26 µM (active).
For `CN1CCc2ccccc2Cc2[nH]c3ccccc3c2CC1`, the “activity, negative = inhibition” value was 0.98%.
For `Cc1ccccc1CNc1ncnc2c1ncn2C1OC(CO)C(O)C1O` (stereo unspecified), the “activity, negative = inhibition” value was 4.64%.
In the case of `Cc1cc(NC(=O)Nc2ccc3c(ccn3C)c2)sn1`, the “activity, negative = inhibition” value is reported as -0.372%.
With `O=C(O)[C@@H]1C[C@H](C(=O)O)N1` the “activity, negative = inhibition” value was -3.26%.
With `O=C1C(SCCO)=C(SCCO)C(=O)c2ccccc21` the “activity, negative = inhibition” value was -1.95%.
In the case of `CCCCCC(O)c1cccc(OCc2ccc3ccccc3n2)c1` (stereo unspecified), the “activity, negative = inhibition” value is reported as -8.15%.
In the case of `Oc1ccc(C2CNCc3sccc32)cc1O` (stereo unspecified), the “activity, negative = inhibition” value is reported as 1.13%.
With `COc1ccccc1N1CCN(CCCCNS(=O)(=O)c2cccc3c(N(C)C)cccc23)CC1` the “activity, negative = inhibition” value was -1.82%.
In the case of `O=c1[nH]c2cc(C(F)(F)F)ccc2n1-c1cc(C(F)(F)F)ccc1O`, the “activity, negative = inhibition” value is reported as 1.29%.
With `CCCN(CC1CC1)c1nc(C)nc(Nc2c(Cl)cc(Cl)cc2Cl)c1Cl` the “activity, negative = inhibition” value was 3.81%.
In the case of `CCCCCCCC/C=C\CCCCCCCC(=O)NCCO`, the “activity, negative = inhibition” value is reported as -6.5%.
In the case of `Ic1ccc(N2CCN(Cc3c[nH]c4ncccc34)CC2)cc1`, the “activity, negative = inhibition” value is reported as -3.34%.
For `C#CCN1C(C)=C(C(=O)OC)C(c2cccc([N+](=O)[O-])c2)C(C(=O)OCC)=C1C` (stereo unspecified), the “activity, negative = inhibition” value was 0.664%.
For `Oc1cc(O)cc(/C=C/c2ccc(O)c(O)c2)c1`, the “activity, negative = inhibition” value was -1.35%.
In the case of `Fc1ccc(C(OCCCc2cnc[nH]2)c2ccc(F)cc2)cc1`, the “activity, negative = inhibition” value is reported as -2.51%.
For `CC12C(=O)OC(=O)C1(C)C1CCC2O1` (stereo unspecified), the “activity, negative = inhibition” value was 0.0591%.
With `N[C@@H](CC(=O)O)C(=O)O` the “activity, negative = inhibition” value was -0.823%.
With `CN=c1nc(-c2ccccc2)n(-c2ccccc2)s1` the “activity, negative = inhibition” value was -1.08%.
For `CN(C)C(N)=NCCC[C@H](N)C(=O)O`, the “activity, negative = inhibition” value was 1.76%.
With `O=c1[nH]c2cc(Cl)c(Cl)cc2[nH]c1=O` the “activity, negative = inhibition” value was 2.17%.
With `CCN1/C(=C/C(C)=O)Sc2ccc(OC)cc21` the “activity, negative = inhibition” value was 1.01%.
With `O=C1NC(O)=NC1(c1ccccc1)c1ccccc1` the “activity, negative = inhibition” value was -3.51%.
With `O=C(O)CCCC[C@@H]1CCSS1` the “activity, negative = inhibition” value was -0.606%.
For `COc1ccccc1CNCCCCCCNCCCCCCCCNCCCCCCNCc1ccccc1OC`, the “activity, negative = inhibition” value was -0.833%.
For `NCCCCCCCCCCN`, the “activity, negative = inhibition” value was -3.28%.
